Test results from PubChem BioAssay (NCI).
Compounds without any hit were thinned out: in the full panel of roughly 83,000, 20% have a hit.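 A percent growth of 40 corresponds to 60% growth inhibition; 0 means no net growth; -100 means all cells died. Active threshold: below 10.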 Values without a mark were called inactive. Activity calls are given as the source filed them.

Key:
Assay in all cases: NCI-60 one-dose screen, 48 h (100 = growth as untreated, 0 = no growth, -100 = all killed)
Settings in all cases: 10 µM unless noted
SR leukemia = tested on: SR leukemia
RPMI-8226 leukemia = tested on: RPMI-8226 leukemia
OVCAR-8 ovarian = tested on: OVCAR-8 ovarian
OVCAR-5 ovarian = tested on: OVCAR-5 ovarian
OVCAR-4 ovarian = tested on: OVCAR-4 ovarian
SK-OV-3 ovarian = tested on: SK-OV-3 ovarian
IGROV1 ovarian = tested on: IGROV1 ovarian
OVCAR-3 ovarian = tested on: OVCAR-3 ovarian
HS 578T breast = tested on: HS 578T breast
NCI/ADR-RES ovarian = tested on: NCI/ADR-RES ovarian
T-47D breast = tested on: T-47D breast
BT-549 breast = tested on: BT-549 breast
MDA-MB-435 melanoma = tested on: MDA-MB-435 melanoma
SW-620 colon = tested on: SW-620 colon
MCF7 breast = tested on: MCF7 breast
HCT-116 colon = tested on: HCT-116 colon
HCC-2998 colon = tested on: HCC-2998 colon
KM12 colon = tested on: KM12 colon

Row | SMILES | growth (SR leukemia) | growth (RPMI-8226 leukemia) | growth (OVCAR-8 ovarian) | growth (OVCAR-5 ovarian) | growth (OVCAR-4 ovarian) | growth (SK-OV-3 ovarian) | growth (IGROV1 ovarian) | growth (OVCAR-3 ovarian) | growth (HS 578T breast) | growth (NCI/ADR-RES ovarian) | growth (T-47D breast) | growth (BT-549 breast) | growth (MDA-MB-435 melanoma) | growth (SW-620 colon) | growth (MCF7 breast) | growth (HCT-116 colon) | growth (HCC-2998 colon) | growth (KM12 colon)
1 | Clc1nc(Cl)c2ncn(CCOCCn3cnc4c(Cl)nc(Cl)nc43)c2n1 | -75.9% (active) | -52.8% (active) | -83.2% (active) | -85% (active) | -86.1% (active) | -98.3% (active) | -95.6% (active) | -97.4% (active) | -42.5% (active) | -56% (active) | -53.9% (active) | -94.1% (active) | -90.1% (active) | -86.9% (active) | -48.9% (active) | -79.7% (active) | -87.5% (active) | -85.9% (active)
2 | O=S(=O)(NCCCNc1nccc(-c2c(-c3cccc(O)c3)nc3occn23)n1)c1ccc(Br)cc1 | 89.8% | 86.4% | 86% | 137% | 118% | 94% | 79.2% | 102% | 91.6% | 107% | 83.2% | 105% | 40.6% | 112% | 98.8% | 65.2% | 121% | 94.4%
3 | COc1ccc(-c2ncc(-c3ccccc3)[nH]2)cc1OC | 11% | 89.5% | 113% | 113% | 116% | 125% | 119% | 103% | 102% | 121% | 102% | 240% | 104% | 108% | 83.6% | 117% | 120% | 105%
4 | N#CSCC1CC(O)(c2ccccc2)C(c2ccccc2)C(c2ccc(F)cc2)O1 (stereo unspecified) | -3.15% (active) | 12.4% | 44.6% | 51.3% | 15.8% | 80.2% | 17.1% | -84.2% (active) | -11.2% (active) | 35.3% | 9.18% (active) | 5.69% (active) | -0.166% (active) | -1.6% (active) | 5.64% (active) | -63.9% (active) | 74.8% | 4.67% (active)
5 | O=C(Nc1ccc2cc3ccc(NC(=O)N4CCCCCC4)cc3nc2c1)N1CCCCCC1 | 8.09% (active) | -36.8% (active) | -28.3% (active) | 4.88% (active) | -44.8% (active) | -36.7% (active) | -48.5% (active) | -69.2% (active) | -33.2% (active) | 36.7% | -30% (active) | -66.6% (active) | -82.4% (active) | -56.3% (active) | -45.9% (active) | -53.1% (active) | -63.7% (active) | -65.9% (active)
6 | CC(Oc1ccc(C(=O)NS(=O)(=O)C(C)(C)C)cc1C(F)(F)F)c1ccc(Oc2ccccc2)cn1 (stereo unspecified) | 25.9% | 94.8% | 75.2% | 101% | 93.1% | 104% | 64.8% | 8.07% (active) | 60.4% | 83% | 60.5% | 67.2% | -4.12% (active) | 58.4% | 38.9% | 60.1% | 86.9% | 52.7%
7 | O=S(=O)(NCCNc1nccc(-c2c(-c3cccc(F)c3)nc3occn23)n1)c1cccc2ccccc12 | 41.6% | 21.7% | 58.4% | 116% | 47.8% | 69% | 35.4% | 71.7% | 64.9% | 48.8% | 29.9% | 78.3% | 32.8% | 72.1% | 27.8% | 36.1% | 79.7% | 49.6%
8 | Nc1c(Cl)cc([N+](=O)[O-])cc1Br | 99.5% | 86.8% | 93.9% | 103% | 102% | 110% | 114% | 102% | 105% | 95% | 97.8% | 97.5% | 91.4% | – | 99.9% | 105% | 93.7% | 103%
9 | COc1cc(C2CC(c3cccc(Nc4ccncc4)c3)=NN2C(C)=O)cc(OC)c1OC (stereo unspecified) | 27.3% | 94.4% | 97% | 98.9% | 83.8% | 90.6% | 89.2% | 96.3% | 86% | 97.9% | 85.2% | 103% | 18.1% | 87.8% | 72.6% | 71.2% | 95.1% | 69.5%
